Experimental data: PubChem BioAssay AID1233 (SRMLSC, 2008)
Results with a measured potency or affinity are listed apart. The source made the active and inactive calls.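 How the source made its calls: active means a dose-response curve fit returns a half-maximal inhibitory concentration, extrapolated values included; inactive means the fit returns no such concentration.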 Residues, ends and D or L forms follow the SMILES beside them.

These molecules were tested against HMG-CoA reductase [Enterococcus faecalis] (UniProt Q9FD70) (assay: inhibitors of E. faecalis class II HMGR, confirmation, biochemical, Enterococcus faecalis (AID 1233;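 further: 0% = full reaction carrier wells and 100% = background wells lacking mevalonate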)). Details: purified E. faecalis HMGR, NADPH absorbance 340 nm kinetics; series mostly up to 100 µM; inhibition: at the top concentration.

| Structure (SMILES) | inhibition |
| --- | --- |
| COc1ccc(CCn2c(O)c(C=NCCCn3ccnc3)c(=O)[nH]c2=O)cc1OC | -9.15% (inactive) |
| OC(Cn1c2ccccc2c2ccccc21)C[n+]1cccc2ccccc21 (stereo unspecified) | -0.21% (inactive) |
| CCN(CCNc1ccc([N+](=O)[O-])c2cccnc12)S(=O)(=O)c1ccccc1 | -0.43% (inactive) |
| CCCn1cc(C(=O)O)cn1 | -0.87% (inactive) |
| CCc1ccc(NC(=O)C(C)OC(=O)c2c(C)nn(Cc3ccccc3)c2Cl)cc1 (stereo unspecified) | -2.14% (inactive) |
| O=[N+]([O-])/C(Cl)=C1\NCCN1Cc1ccc(Cl)nc1 | -0.72% (inactive) |
| COc1ccc(C(=O)C2CCCN(Cc3cnc(C)s3)C2)c(OC)c1 (stereo unspecified) | -9.69% (inactive) |
| CC(C)Oc1cccc(NC(=O)c2cccn(Cc3ccc4c(c3)OC(F)(F)O4)c2=O)c1 | 0.02% (inactive) |
| COc1ccc(C[C@@H]2c3cc(O)c(OC)cc3CCN2C)cc1O | -10.2% (inactive) |
| COc1ccc(NC(=O)c2c(C)nn(Cc3ccccc3Cl)c2Cl)cc1Cl | 0.95% (inactive) |
| CCCCC(CC)CNCC(O)c1ccccc1 (stereo unspecified) | -0.48% (inactive) |
| CCN1CCN(C(=O)Cc2ccccc2OC)CC1 | -4.39% (inactive) |
| CC1(C)C(C(=O)NCc2ccco2)C1(C)C | -1.02% (inactive) |
| Cc1c(P(=S)(c2ccccc2)c2ccccc2)[n+]2ccccc2n1C | -0.09% (inactive) |
| O=C(O)[C@@H]1C[C@H]1[C@@H](NP(=O)(c1ccccc1)c1ccccc1)c1ccccc1 | -6.79% (inactive) |
| CC(C)C[C@H](NC(=O)[C@@H]1CCCN1C(=O)[C@@H](N)Cc1ccc(O)cc1)C(=O)NCC(N)=O (H-YPLG-NH2) | -4.74% (inactive) |
